Results from paper PMC4336329 (PLoS ONE, 2015).
About 14,000 (4.5%) of roughly 310,000 compounds showed an effect of 50% or more. The effect is printed as a negative number. This excerpt belongs to a sample that is enriched for strong results.

Molecular target: human ether-à-go-go-related gene (hERG) potassium channel (human, UniProt Q12809)
Experiment: primary screen, population patch clamp on CHO cells stably expressing hERG; higher = less effect of the substance
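Further: peak tail current of the secondary pulse compared with the same well before compound.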

Chain of human ether-à-go-go-related gene (hERG) potassium channel (Q12809 whole entry, looked up): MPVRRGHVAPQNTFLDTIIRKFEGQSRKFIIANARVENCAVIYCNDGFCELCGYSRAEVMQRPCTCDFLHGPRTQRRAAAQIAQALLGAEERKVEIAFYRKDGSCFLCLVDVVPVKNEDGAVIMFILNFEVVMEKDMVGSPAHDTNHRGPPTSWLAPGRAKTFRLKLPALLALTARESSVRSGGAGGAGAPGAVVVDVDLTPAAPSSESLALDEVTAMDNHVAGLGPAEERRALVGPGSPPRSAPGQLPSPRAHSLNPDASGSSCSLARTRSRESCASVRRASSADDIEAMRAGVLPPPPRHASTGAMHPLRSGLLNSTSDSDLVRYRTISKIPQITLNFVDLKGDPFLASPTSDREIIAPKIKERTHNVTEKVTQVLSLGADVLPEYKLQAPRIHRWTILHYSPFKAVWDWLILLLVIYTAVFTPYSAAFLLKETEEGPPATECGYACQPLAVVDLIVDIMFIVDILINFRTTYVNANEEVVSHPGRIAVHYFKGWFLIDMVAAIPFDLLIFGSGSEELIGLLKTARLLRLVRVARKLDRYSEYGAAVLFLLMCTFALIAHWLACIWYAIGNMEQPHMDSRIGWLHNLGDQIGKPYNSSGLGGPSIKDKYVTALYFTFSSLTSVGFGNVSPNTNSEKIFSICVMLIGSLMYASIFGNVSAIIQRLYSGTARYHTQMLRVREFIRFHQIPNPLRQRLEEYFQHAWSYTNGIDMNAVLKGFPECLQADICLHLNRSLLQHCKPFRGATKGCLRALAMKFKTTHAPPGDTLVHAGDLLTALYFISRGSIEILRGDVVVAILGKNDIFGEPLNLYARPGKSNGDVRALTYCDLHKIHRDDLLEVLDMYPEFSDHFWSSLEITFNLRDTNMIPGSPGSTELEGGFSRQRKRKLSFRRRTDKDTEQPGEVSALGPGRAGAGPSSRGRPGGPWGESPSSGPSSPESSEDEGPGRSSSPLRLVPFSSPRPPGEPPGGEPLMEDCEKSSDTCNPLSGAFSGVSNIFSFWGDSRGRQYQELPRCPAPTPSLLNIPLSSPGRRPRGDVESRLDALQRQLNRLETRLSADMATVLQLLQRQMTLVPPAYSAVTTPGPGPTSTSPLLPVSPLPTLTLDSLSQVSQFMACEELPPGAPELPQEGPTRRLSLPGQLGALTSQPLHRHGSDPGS

| Structure (SMILES) | hERG current change (%, negative = inhibition) at 10uM |
| --- | --- |
| CC(C)Cc1nc(N2CCN(C(=O)c3ccccc3)CC2)c(C#N)c2c1CCC2 | -24.1% |
| COCCN1C=C(C(=O)OC)C(c2ccccc2C(F)(F)F)C(C(=O)OC)=C1 | -8.36% |
| CCC1(C)Cc2ccccc2-c2nc(NCCO)n(-c3ccc(C)cc3)c(=O)c21 (stereo not shown) | -25.1% |
| CCn1cc(C(=O)NCCCN2CCC(C)CC2)c(=O)c2cc(S(=O)(=O)N(C)C3CCCCC3)ccc21 | -80% |
| COc1ccc(NC(=O)c2c(C)nn(-c3ccccc3)c2Cl)cc1 | 20.4% |
| Cc1c(C)n(C)c2ccc(C(=O)NCCCN3CCN(c4ccccc4F)CC3)cc12 | -54.2% |
| COc1ccc2c(c1)C(C)CC(C)(C)N2C(=O)CSc1ncn[nH]1 (stereo not shown) | -10.9% |
| OCCC1CN(Cc2cccn2-c2nccs2)CCN1Cc1ccccc1 (stereo not shown) | -69.3% |
| CCOC(=O)NC(=O)CSc1ccc2ccccc2n1 | 14% |
| COc1ccc(-c2nnn(Cc3nc(N)nc(N4CCOCC4)n3)n2)cc1OC | -0.202% |
| CC1CCCCN1S(=O)(=O)c1ccc(C(=O)N2CCOCC2)cc1 (stereo not shown) | 16.8% |
| COC(=O)CCCC(=O)NC1CCCN(C2Cc3ccccc3C2)C1 (stereo not shown) | -10.6% |
| CCOCCCNC(=O)C(NC(=O)c1ccccc1O)c1ccccc1 (stereo not shown) | 7.92% |
| Cc1cc(C)c2c(c1)/C(=N/NS(=O)(=O)c1ccccc1)CCC2 | 7.48% |
| COc1ccc(S(=O)(=O)NCc2ccncc2)cc1NC(=O)c1ccccc1C | -36.6% |
| CC(CCc1ccccc1)NCC#N.Cl (stereo not shown) | 18.9% |
| CCCCNC(=O)/C=C/c1ccc(S(=O)(=O)Nc2ccc(OC)cc2)cc1 | 3.52% |
| O=c1c2ccccc2nc(SCc2ccc([N+](=O)[O-])cc2)n1CCCO | -57.9% |
| CCOc1nc(C)ccc1-c1noc(-c2ccccc2OC)n1 | 12.7% |
| COC(=O)C(C)Oc1ccc2c(-c3cccc([N+](=O)[O-])c3)cc(=O)oc2c1 (stereo not shown) | -25.8% |
| O=C(CCn1cnnn1)Nc1cccc(F)c1 | 21.3% |
| CCOc1ccccc1CN1CCCC(C(=O)Nc2cccc(-n3cccn3)c2)C1 (stereo not shown) | -69.5% |
| COCc1nnc(NC(=O)CCCOc2ccccc2OC)s1 | 9.6% |

| Structure (SMILES) | hERG current change (%, negative = inhibition) at 10uM |
| --- | --- |
| CCCNC(=O)C(Cc1cccc(Cl)c1)NC(=O)c1ccc(C#N)cc1 (stereo not shown) | -11% |
| COc1ccc(NC(=O)c2cc(OC)c(OC)c(OC)c2)cc1S(=O)(=O)N1CCCCC1 | 15.5% |
| c1ccc(-c2nn[nH]n2)nc1 | 9.49% |
| COc1ccc(/C=C(/NC(=O)c2ccccc2)C(=O)NCCN2CCOCC2)cc1OC | 11.6% |
| Br.Cc1ccc(Cn2c(=N)n(CC(=O)c3ccc([N+](=O)[O-])cc3)c3ccccc32)cc1 | -4.3% |
| CS(=O)(=O)Nc1ccc(C(=O)NCCc2ccccc2)cc1 | -69.6% |
| CC1CCCC(C)N1CC(O)COCc1ccccc1.Cl (stereo not shown) | 5.08% |
| CCOc1cc(N2CCOCC2)c(OCC)cc1NC(=O)C1=NN(c2cccc(C)c2)C(=O)CC1 | -3.8% |
| Cc1cccc(C(=O)NC(=S)N2CCN(C(=S)NC(=O)c3cccc(C)c3)CC2)c1 | -0.873% |
| COc1ccc(-c2nnc(-c3ccc(N)cc3)o2)cc1 | -5.64% |
| O=C(O)c1nccnc1C(=O)Nc1ccc(Cl)cn1 | 17.6% |
| C=CC(=O)N1c2ccccc2Sc2ccc(NC(=O)OCC)cc21 | 0.408% |
| O=C(N/N=C/c1ccc2c(c1)OCO2)/C(=C/c1ccc2c(c1)OCO2)NC(=O)c1ccccc1 | -20.7% |
| Cc1cccc(NC(=O)NC2(C)CCS(=O)(=O)C2)c1 (stereo not shown) | 6.52% |
| COc1ccc(CCNC(=O)Cn2nnc(-c3ccccc3F)n2)cc1OC | 1.44% |
| Cc1ccc(SCCNS(=O)(=O)c2ccc3c(c2)OCCO3)cc1 | 2.17% |
| CC(C)NC(=O)c1sc2c(c1C(=O)Nc1cccnc1)CCCC2 | -69.7% |
| COCCCNC(=O)c1cc2c(=O)n3cccc(C)c3nc2s1 | 7.44% |
| O=C(NCc1ccccn1)c1cccc(S(=O)(=O)Nc2ccccc2Cl)c1 | -2.4% |
| CCC(C)NC(=O)[C@H]1N2C(=O)c3ccccc3C2SC1(C)C (stereo partly shown) | 12.8% |
| Cc1ccc(C(OCC(O)CNC(C)c2ccccc2)c2ccccc2)cc1 (stereo not shown) | -58.2% |
| CCCCc1nc(SCC(=O)Nc2cccc(Cl)c2)n[nH]1 | -4.4% |
| Cc1nc2c(c(C)nn2-c2ccccc2)c(C)c1CCC(=O)NCCCOC(C)C | -34.7% |

| Structure (SMILES) | hERG current change (%, negative = inhibition) at 10uM |
| --- | --- |
| COc1ccc(F)cc1C(=O)C1CCCN(Cc2ccc3c(c2)OCCO3)C1 (stereo not shown) | -54.3% |
| O=C1CCN(CCc2ccccc2)CCN1[C@H](CSc1ccccc1)Cc1ccccc1 | -77.1% |
| CCN(Cc1ccncc1)C(=O)c1cc(COc2ccc(F)cc2F)on1 | -36% |
| O=C(c1cc(S(=O)(=O)N2CCOCC2)ccc1F)N(CCc1ccccc1)Cc1ccccc1 | -4.37% |
| Cc1cc2oc(=O)cc(CN3CCN(Cc4ccccc4)CC3)c2cc1Cl | -22.8% |
| O=C(c1cc2ccccc2o1)N1CCN(c2cccc(C(F)(F)F)c2)CC1 | 3.21% |
| CN1CCN(c2nc(Nc3cccc(C(F)(F)F)c3)nc(N3CCOCC3)n2)CC1 | -60% |
| CCn1cc(C(=O)NCCCOC)c(=O)c2cc(S(=O)(=O)N(C)C)ccc21 | 14.3% |
| O=C1CSC(c2ccc(F)cc2)N1c1nc2ccccc2s1 (stereo not shown) | -20.8% |
| O=C(Cc1ccc(S(=O)(=O)N2CCOCC2)s1)NCCOc1ccccc1 | -8.35% |
| COc1cc(Cl)ccc1OCc1cc(C(=O)N(C)CC2CCCCO2)no1 (stereo not shown) | -18.7% |
| CCC(=O)c1ccc(N2CCN(C(=O)COc3ccc(F)cc3)CC2)c(F)c1 | -73.4% |
| CCCCCCN1C=CC=C/C1=C\C=C(C#N)C#N | -71.1% |
| O=C(COc1coc(CN2CCN(c3ccccc3F)CC2)cc1=O)NC1CCCCC1 | -21.6% |
| O=C(Nc1nccs1)c1nc[nH]c1C(=O)NCc1ccccc1 | 3.34% |
| c1cncc(CSc2nnc3ccc(-c4ccncc4)nn23)c1 | -26.7% |
| CCC(C)N=CC1=C(O)C(C(=O)OC)C(C)(C)CC1=O (stereo not shown) | -5.35% |
| O=C(Nc1cccc(NC(=O)C2CC2)n1)C1CC1 | -6.67% |
| C#C[C@]1(O)CC[C@H]2[C@@H]3CCC4=Cc5oncc5C[C@]4(C)[C@H]3CC[C@@]21C | -15.3% |
| Cc1ccc(CC(=O)N2CCN(c3cccc(C(F)(F)F)c3)CC2)cc1 | -9.64% |
| O=C(COc1ccc(Br)cc1Cl)NNC(=O)c1ccccc1 | 2.57% |
| C=CCN(c1ccccc1C(=O)NCC(=O)O)S(=O)(=O)c1ccccc1C | 24.7% |
| Cc1ccc(C(=O)N/C(=C\c2ccc(-c3ccccc3[N+](=O)[O-])o2)C(=O)NCCN(C)C)cc1 | -55.4% |

| Structure (SMILES) | hERG current change (%, negative = inhibition) at 10uM |
| --- | --- |
| O=C(O)C1CC(c2ccccc2)=Nc2ccccc2S1 (stereo not shown) | 1.43% |
| Cc1ccc2oc(=O)c(/C=C(\O)C(C)(C)C)nc2c1 | 17.1% |
| COc1ccccc1CNC(=O)C1=C(C)C(=O)OC12CCC(C)CC2 (stereo not shown) | -2.21% |
| CC(C)(C)NCC(O)CON=C1c2ccccc2-c2ccccc21 (stereo not shown) | -28.5% |
| O=C(CN1CCN(CC(=O)c2ccc(F)cc2)CC1)Nc1ccccc1Cl | -68.9% |
| COc1ccc(/C(=N\O)c2ncc(C(F)(F)F)cc2Cl)cc1 | -3.33% |
| Cc1cc(C(=O)N2CCCC(N3CCN(c4cccc(C(F)(F)F)c4)CC3)C2)no1 (stereo not shown) | -2.14% |
| Cc1ccc(CN2CCN(/N=C/c3ccc(C)s3)CC2)c(C)c1 | -5.96% |
| Cc1ccc(NCC(O)C(O)C(O)CO)cc1C (stereo not shown) | 14.9% |
| O=c1c2ccccc2nc(/C=C/c2ccc(Br)cc2)n1CCO | 2.81% |
| Cc1ccc(C(=O)Nc2ccccc2C(=O)O)cc1S(=O)(=O)NCc1ccccc1 | 9.8% |
| Cc1nc2cc(NCc3ccccc3O)ccc2n1Cc1ccccc1 | 13.8% |
| CCN1CCCC1CNC(=O)c1cn(CC)c2ccc(S(=O)(=O)N3CCCCCC3)cc2c1=O (stereo not shown) | -66.5% |
| CCCn1c(N2CCN(C(=O)Nc3ccccc3)CC2)nc2ccccc21 | -35.9% |
| Cc1ccc(S(=O)(=O)Nc2c(C)n(C)n(-c3ccccc3)c2=O)c(C)c1 | 9.47% |
| COc1ccccc1N1CCN(C(=O)c2sc3ncnc(N4CCN(c5ccccn5)CC4)c3c2C)CC1 | -18.8% |
| Cc1c(C)n(C)c2ccc(C(=O)NCCCN3CCCC3)cc12 | -23.8% |
| Nc1nc(N2CCOCC2)nc2ccccc12 | -19.7% |
| CC(=O)Nc1ccc(NC(=O)C(C)OC(=O)C(C)SCC(=O)Nc2ccc(F)cc2)cc1 (stereo not shown) | 12% |
| CCOC(=O)c1c(CNCCN(CC)CC)n(C)c2cc(Br)c(OC)cc12.Cl | -68.5% |
| COc1ccc(C(CNS(=O)(=O)c2ccc(C)cc2)N2CCN(C)CC2)cc1 (stereo not shown) | -45.2% |
| Cc1ccc(-c2nnc(N3CCCCC3)c3ccccc23)cc1S(=O)(=O)N(C)C | -27% |
